Assay results: ChEMBL document CHEMBL3988442, “University of Dundee, Small-Polar-MMV Screening Library” (2021)
Screen size: about 48,000 compounds; about 13,000 (27%) showed an effect of 50% or more. This is one part of the list.

The molecules below were run on Wolbachia pipientis (assay: Anti-Wolbachia Cell-Based Screen). Settings: 5 µM.
Type: functional
Design: scale not given: in the data most compounds retested in dose-response had high values

Row | Compound | Percent Effect [%]
1 | NC(=O)c1ccc(OCCC(=O)NC2CCc3c(F)cccc32)cc1 (configuration not stated) | 19.22
2 | COCC(=O)Nc1ccccc1-c1ccc(=O)n(C)n1 | 7.916
3 | CCn1cnnc1C1CCN(C(=O)c2ccc(Cl)cc2OC)CC1 | 99.28
4 | CC(C)CSCCN1CCCN(S(C)(=O)=O)CC1 | 87.23
5 | CN(CC(=O)N(C)C(c1cccnc1)c1ccc(F)c(F)c1)C1CC1 (configuration not stated) | 12
6 | COC(=O)N1CCCN(Cn2nc(C)c(Br)c2C)CC1 | 92.29
7 | Cc1ccc(N2CCCC(NCc3nc(C)c(C)o3)C2)nn1 (configuration not stated) | -3.745
8 | O=C(c1cc(C2CCCCC2)no1)N1C[C@H]2C[C@H](O)C[C@H]2C1 | 95.88
9 | CC(C)Cc1cc(-c2cc(-c3ccc[nH]3)nc(N)c2C#N)n[nH]1 | 126.8
10 | CC(C)CNC(=O)NC(=O)CNc1ccccc1SCC(C)C#N (configuration not stated) | 9.026
11 | COc1ccc(Cl)cc1-n1cnc(CCNC(C)=O)c1 | -30.19
12 | O=C(CSC1CCCC1)N1CCN(c2ccc(-n3cncn3)nn2)CC1 | 20.49
13 | Cc1nc(C)c(CNC(=O)NC2CC(C)(C)OC2(C)C)s1 (configuration not stated) | -7.711
14 | O=C(NCc1ccco1)[C@@]12CCO[C@@H]1CCN(c1ncccn1)C2.O=C(O)C(F)(F)F | -9.525
15 | CCOc1ncccc1NC(=O)NC1CCN(C(C)=O)CC1 | 106.2
16 | Cc1c[nH]c(CN2CCOC(c3ccc(Cl)c(Cl)c3)C2)c(C)c1=O (configuration not stated) | 94.99
17 | Cc1ccc(CNCCC(O)(c2nccn2C)C(F)(F)F)o1 (configuration not stated) | -16.77
18 | CNC(=O)C(C)CNC(=O)c1coc(COc2cccc(F)c2F)n1 (configuration not stated) | -14.56
19 | Nc1nccnc1C1CN(C(=O)COc2cccnc2)CCO1 (configuration not stated) | 107.6
20 | CC(NC(=O)NCCCn1ccnc1)c1ccc2c(c1)OCCCO2 (configuration not stated) | -3.282
21 | CCCc1ccc(C(=O)N2Cc3c(Cn4ccnc4)nn(C)c3C2)cc1.O=CO | -14.37
22 | COc1ccc(OCc2cc(C(=O)N3CCSCC3)n[nH]2)c(Cl)c1 | -44.95
23 | CC(=O)N1CCN(c2ccccc2CNc2cncc(C)c2)CC1 | -7.391
24 | CCOC(=O)c1cn(CC(O)c2ccccc2OC)nn1 (configuration not stated) | -11.75
25 | CC(C)CC(NC(=O)CN(C)c1cnccn1)c1cccs1 (configuration not stated) | 9.121
26 | CN(Cc1ccccn1)C(=O)Nc1cc(C(F)(F)F)c[nH]c1=O | 11.49
27 | CN(Cc1ccc(F)c2cccnc12)C1CCS(=O)(=O)C1 (configuration not stated) | 8.686
